Bioassay records (PubChem BioAssay)
Sampled rows, rich in hits. Any-hit rate of the full collection: about 2.1%.
YB-1 expression = YB-1 expression inhibition | U2OS, qRT-PCR YB-1 vs CDIP delta delta Cp, 16 h; stronger effect = higher value; zero = DMSO, each unit about twofold | delta delta Cp (YB-1 minus CDIP) (concentration not given with the values) | hit rate 0.37% among 30,000;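 active = delta delta Cp rounded down to an integer at or above 3, about 3 SD of DMSO wells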;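 note: higher means less YB-1 transcript or more CDIP transcript relative to DMSO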
ROS inducer = cancer cell ROS induction. U2OS ROS induction, H2DCF-DA fluorescence. ROS induction (% of piperlongumine), % at 10 µM. hit rate 2% among 46,000. AID 624156; in the data active = ROS induction above about 79%, passing the limit was not always enough
Hits are given with their value; 0 = inactive; ? = inconclusive; - = no result given.

SMILES | YB-1 expression | ROS inducer
COc1cc(C(=O)NCCC(=O)N2CCN(C)CC2)cc(OC)c1OC | - | 0
COC(=O)c1ccccc1NC(=O)CSc1nc2ccsc2c(=O)n1-c1ccc(C)c(C)c1 | - | 0
Cc1ccc(S(=O)(=O)N2CC=C(C(=O)NCc3cccs3)CC2)cc1 | - | 0
CC1CN(C(=O)CCC(=O)NCc2ccco2)c2ccccc2O1 (stereo not drawn) | - | 0
C[C@@H]1CN([C@H](C)CO)C(=O)c2cc(NC(=O)Nc3ccc(F)cc3)ccc2O[C@@H]1CN(C)C(=O)Nc1ccc2c(c1)OCO2 | 0 | 0
COc1cc(C)c(Br)cc1S(=O)(=O)NCCN1CCOCC1 | - | 142
Cc1ccccc1NC(=O)COc1ccc(C)c([N+](=O)[O-])c1 | - | 114
CCC(C)S(=O)(=O)c1oc(-c2ccc(C)cc2)nc1S(=O)(=O)c1ccccc1 (stereo not drawn) | - | 219
O=C(O)C1CSC(c2ccccc2Cl)N1C(=O)c1ccccc1F (stereo not drawn) | - | 0
COc1ccc(C(=S)N2CCC(C)CC2)cc1 | - | 0
CN(C)c1ccc(/C=C2/C(=O)Nc3ccccc32)cc1 | 0 | 0
COc1cc(OC)cc(C(=O)Nc2cccc3nsnc23)c1 | - | 0
C=C(C)COc1ccc(/C=C(/NC(=O)c2ccccc2)C(=O)O)cc1OC | - | 0
CCOC(=O)c1ccc2nc(C(F)(F)F)nc(N3CC(C)OC(C)C3)c2c1 (stereo not drawn) | 0 | 108
Cn1c(CNC(=O)c2cccs2)nnc1SCc1ccccc1 | - | 0
CC(=O)Oc1ccc2occ(C(=O)CCN(C)C)c2c1 | 0 | 98
C[C@H](CO)N1C[C@H](C)[C@H](CN(C)C(=O)Nc2ccc(F)cc2)Oc2ncc(-c3cccc(F)c3)cc2C1=O | 0 | 0
COc1ccc([Si](C)(C)[C@@H]2[C@@H](CCO)O[C@]3(C(=O)N(Cc4ccc(NC(C)=O)cc4)c4ccccc43)[C@H]2C)cc1 | 0 | 93
Cc1cc(N2CCCC2)n2c(nc3ccccc32)c1C#N | - | 0
CS(=O)(=O)N(CC(=O)Nc1c(F)cccc1F)c1cccc(Cl)c1Cl | - | 0
CCCCn1c(SCC(=O)NCc2ccccc2)nc2c(sc3ccccc32)c1=O | - | 0
C[C@H](CO)N1C[C@H](C)[C@H](CN(C)C(=O)Nc2ccccc2)Oc2ncc(-c3cccc(C(F)(F)F)c3)cc2C1=O | 0 | 98
Cc1cccc(C)c1NC(=O)COc1ccc2cc(-c3ccccc3)c(=O)oc2c1 | - | 0
Cc1cccn2cc(CNC(=O)C(C)(C)C)nc12 | - | 0
CCOC(=O)c1ccc(CN(Cc2ccccc2C)S(=O)(=O)c2ccc3c(c2)OCCO3)cc1 | - | 0
SMILES | YB-1 expression | ROS inducer
CCn1c(=Nc2ccc(C)cc2)ccc2cc(C)ccc21 | - | 0
COc1ccc(Cc2nnc(SCC(=O)C(C)(C)C)n2-c2ccc(F)cc2)cc1OC | - | 0
O=C1NCCN/C1=C/C(=O)c1ccc(Br)cc1 | - | 0
C[C@@H]1CCCCO[C@H](CN(C)S(=O)(=O)c2ccccc2)[C@@H](C)CN([C@H](C)CO)C(=O)c2cc(NC(=O)c3ccccc3)ccc2O1 | 0 | 0
C[C@@H]1CCCCO[C@@H](CN(C)S(=O)(=O)c2ccccc2)[C@@H](C)CN([C@H](C)CO)C(=O)c2cc(NS(=O)(=O)c3ccc(Cl)cc3)ccc2O1 | 0 | 113
CC(=O)OC[C@H]1O[C@@H](n2cc(C)c(=O)[nH]c2=O)C[C@@H]1OC(C)=O | - | 0
CN1CCN(CCNC(=O)Cn2cccc2C(=O)c2ccccc2)CC1 | - | 0
C[C@H](CO)N1C[C@H](C)[C@H](CN(C)Cc2ccccc2)Oc2ncc(-c3cccc(C(F)(F)F)c3)cc2C1=O | 0 | 0
O=C(O)CCc1ccc(-c2ccccc2)n1NC(=O)c1ccccc1Br | - | 0
O=C(O)c1cc(Sc2ccccc2)nc2ccccc12 | - | 0
C[C@@H]1CCCCO[C@@H](CN(C)S(=O)(=O)c2ccc(Cl)cc2)[C@@H](C)CN([C@H](C)CO)C(=O)c2cc(NS(=O)(=O)c3ccc(Cl)cc3)ccc2O1 | 0 | ?
COc1ccc(/C=C/C(=O)NCC2(c3ccccc3)CCOCC2)cc1 | - | 0
Cc1ccc(S(=O)(=O)Nc2ccc3c(c2)C(=O)N([C@H](C)CO)C[C@H](C)[C@@H](CN(C)Cc2ccc4c(c2)OCO4)OCCCC[C@@H](C)O3)cc1 | 0 | 95
CCN(C(=O)CSc1ncnc2c1sc1ccccc12)c1cccc(C)c1 | - | 0
COc1ccc(NC(=O)Nc2ccc3c(c2)CC(=O)N([C@@H](C)CO)C[C@@H](C)[C@@H](CN(C)S(=O)(=O)c2cn(C)cn2)O3)cc1 | 0 | 90
COc1ccc(/C=C2\OC(=S)N(C)C2=O)cc1 | - | 0
C[C@@H]1CN([C@@H](C)CO)C(=O)Cc2cc(NC(=O)Cc3cn(C)c4ccccc34)ccc2O[C@@H]1CN(C)Cc1ccc(-c2ccccc2)cc1 | 0 | 85
O=C(N/N=C/c1cc(Br)cc(Br)c1O)c1ccccn1 | 0 | 0
COc1ccc(-c2noc(=O)n2CC(=O)N2CCC(C)CC2)cc1 | - | 0
O=C(NC1CCCC1)C(Sc1ccccc1)c1ccccc1 (stereo not drawn) | - | 0
Cc1cc(C)c(NC(=O)c2cc(S(=O)(=O)N3CCc4ccccc43)ccc2F)c(C)c1 | - | 0
CC(=O)Nc1ccc(Nc2ncnc3c2c(-c2ccccc2)cn3-c2cccc(C)c2)cc1 | - | 97
Cc1ccsc1/C=N\NC(=O)CCCCCC(=O)NO | 0 | 0
O=C(CSc1nnnn1-c1ccccc1)Nc1cc(Cl)ccc1C(=O)O | - | 154
COc1ccc([Si](C)(C)[C@@H]2[C@@H](CCO)O[C@]3(C(=O)N(Cc4ccccc4)c4ccc(N5CCOC5=O)cc43)[C@H]2C)cc1 | 0 | 0
SMILES | YB-1 expression | ROS inducer
CCN1C(=O)/C(=C\c2ccc(N(C)C)cc2Cl)OC1=S | - | 929
CCC(Sc1nnc(N)s1)C(=O)Nc1sc2c(c1C#N)CCCC2 (stereo not drawn) | - | 0
COc1ccc([Si](C)(C)[C@@H]2[C@@H](CCO)O[C@]3(C(=O)N(Cc4ccc(N5CCOC5=O)cc4)c4ccccc43)[C@H]2C)cc1 | 0 | 240
CCCc1cc(=O)oc2cc(OCC(=O)OCc3ccccc3)ccc12 | - | 0
CC(=O)O[C@H]1[C@H](Oc2ccccc2COC(=O)C2(O)C=CCCC2=O)O[C@H](CO)[C@@H](O)[C@@H]1O (stereo partly drawn) | 0 | 0
N#CC1=NN(c2ccccc2)C(c2ccccc2)CC1=O (stereo not drawn) | - | 0
FC(F)(F)c1nnc2n1Nc1nc3ccccc3nc1S2 | - | 704
Cc1cc(C)c(S(=O)(=O)N2CCc3ccccc32)c(C)c1 | - | 105
O=C(NC(=O)c1ccc(F)c(Cl)c1)Nc1nnc(C(F)(F)F)s1 | - | 0
Cc1ccnc(N=Cc2c(C)[nH]n(-c3ccccc3)c2=O)c1 | 0 | 0
CCn1c(-c2ccc(F)cc2)csc1=Nc1ccc(C)cc1 | - | 0
COc1ccc(NC(=O)N(C)C[C@@H]2Oc3ncc(-c4cccc(C(F)(F)F)c4)cc3C(=O)N([C@H](C)CO)C[C@@H]2C)cc1 | 0 | 0
O=C(NCCc1ccc(Cl)cc1)c1cc(=O)[nH]c2ccc(Br)cc12 | - | 0
COc1ccc([Si](C)(C)[C@H]2[C@H](CCO)O[C@@]3(C(=O)N(Cc4ccc(NC(C)=O)cc4)c4ccccc43)[C@@H]2C)cc1 | 0 | 0
Cc1nccc2[nH]c(=O)c(C(=O)NCc3ccc(Cl)cc3)cc12 | - | 0
Cc1ccccc1N1C(=O)NC(=O)/C(=C\c2cn(CC(=O)N3CCOCC3)c3ccccc23)C1=O | - | 117
O=C(CSc1nnnn1-c1ccccc1)Nc1cc(Cl)c(Cl)cc1Cl | - | 0
C[C@@H]1CCCCO[C@H](CN(C)S(=O)(=O)c2ccc(F)cc2)[C@@H](C)CN([C@H](C)CO)C(=O)c2cc(NC(=O)NC3CCCCC3)ccc2O1 | 0 | 166
CC(C)OC(=O)CCN1C(=O)/C(=C/c2ccccc2)SC1=S | 0 | 0
